Assay outcomes as filed in PubChem.
Sampled rows, rich in hits. Any-hit rate of the full collection: about 18%.
Gal4-VP16 FLuc – Gal4-VP16 reporter inhibition counter-screen; AID 2546; Drosophila S2 Gal4-VP16 UAS-luciferase, luminescence, 20 h; Potency, µM (top dose mostly 53.6 µM), for inactives: at the highest dose activity, negative = inhibition, most hits filed as inhibitors; actives 3.5% (n = 310,000);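 note: Gal4-VP16 expression switched on by copper sulfate through the metallothionein promoter; potency is the fitted concentration of half-maximal effect; nearly all actives have a fitted effect of over 50% in size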
IL-1B inflam inh – blocks inflammasome-driven IL-1 beta release; THP-1 LPS/ATP IL-1B secretion, AlphaLISA, 16 h; stronger effect = lower value; activity change, % at 57.5 µM; actives 4.7% (n = 360,000); in the data active = activity change below about -50%; inconclusive = mostly about -30% to -49%
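Secreted IL-1B measured by AlphaLISA bead assay after 16 h compound exposure of THP-1 cells; compounds (final up to 57.5 uM) added 1 h before LPS (250 ng/mL) and ATP (1.25 mM) stimulation; lower signal means less secretion.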
LDHA block – inhibitors of human lactate dehydrogenase A | P00338 | purified LDHA, NADH/diaphorase-resazurin fluorescence; stronger effect = lower value | activity change, % (values are at about 110 or 230 µM) | actives 0.15% (n = 480,000); in the data active = activity change below about -30%; inconclusive = mostly about -25% to -30%;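 note: plate controls were DMSO wells for no effect and wells without enzyme for full effect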
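Remaining NADH was detected by diaphorase (0.133 mg/mL) converting 37 µM resazurin to fluorescent resorufin, read at 0 and 20 minutes. The preceding 5-minute room-temperature reaction used 2 nM LDHA, 0.2 mM sodium pyruvate and 0.06 mM NADH at pH 7.4.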
RORg inh – blocks mouse ROR gamma transcriptional activity. P51450. Drosophila S2 Gal4-RORgamma UAS-luciferase reporter, 20 h. Potency, µM (highest dose often 53.6 µM), inactives show at the highest dose activity change, negative = inhibition, usual class: inhibitors. actives 5.4% (n = 310,000). AID 2551; note: potency is the fitted concentration of half-maximal effect; nearly all actives have a fitted effect of over 60% in size
Target sequence (P51450 whole entry, looked up, the tested form may be a part): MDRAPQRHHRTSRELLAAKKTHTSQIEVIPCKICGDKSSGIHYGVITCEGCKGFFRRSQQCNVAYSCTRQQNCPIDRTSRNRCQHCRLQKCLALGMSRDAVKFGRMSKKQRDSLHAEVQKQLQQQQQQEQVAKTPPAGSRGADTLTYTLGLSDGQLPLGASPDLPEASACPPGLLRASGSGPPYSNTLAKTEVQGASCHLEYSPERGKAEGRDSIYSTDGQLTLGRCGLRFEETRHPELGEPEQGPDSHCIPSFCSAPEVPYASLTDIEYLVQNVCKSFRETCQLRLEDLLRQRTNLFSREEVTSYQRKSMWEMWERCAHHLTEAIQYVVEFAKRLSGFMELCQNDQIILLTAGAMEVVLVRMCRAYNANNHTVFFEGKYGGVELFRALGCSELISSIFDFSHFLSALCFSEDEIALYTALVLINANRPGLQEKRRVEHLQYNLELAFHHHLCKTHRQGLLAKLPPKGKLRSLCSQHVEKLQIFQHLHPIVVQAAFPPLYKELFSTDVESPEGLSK
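Luciferase reporter read in Schneider cells carrying Gal4-RORγ (mouse) and UAS-Photinus luciferase; cells given compound 1 h before 700 uM copper sulfate induction, then incubated 20 h at ambient temperature.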
TDP1 cell CPT – DT40-hTDP1 cell growth loss with CPT; Potency, µM (top dose mostly 46.2 µM), for inactives: top-dose activity change, negative = growth inhibition, most hits filed as inhibitors; actives 12% (n = 420,000); chicken DT40 Tdp1-/-;hTDP1 cells + 20 nM CPT, ATP luminescence, 48 h; note: potency is the fitted concentration of half-maximal effect; nearly all actives have a fitted effect of over 55% in size
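Chicken DT40 Tdp1-/- cells complemented with human TDP1, 400 cells/well, exposed to compounds plus 20 nM camptothecin for at least 48 h at 37 C; viability read as ATP content by CellTiter-Glo luminescence.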
TDP1 cell noCPT – qHTS for Inhibitors of human tyrosyl-DNA phosphodiesterase 1 (TDP1): qHTS in cells in absence of CPT. DT40 Tdp1-/- hTDP1 cells, no CPT, ATP luminescence, 48 h. Potency, µM (highest dose often 46.2 µM), without a hit: top-dose activity change, negative = growth inhibition, actives largely listed as inhibitors. actives 15% (n = 420,000). AID 686978, 2013; note: potency is the fitted concentration of half-maximal effect; nearly all actives have a fitted effect of over 55% in size
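Growth of hTDP1-complemented DT40 Tdp1-knockout cells is measured by ATP luminescence after at least 48 hr compound exposure at 37 °C, with DMSO substituting for the 20 nM CPT used in the parallel screen.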
Active calls of the source: *; ? = inconclusive; . = no result shown. Unless noted, calls come from the whole dose curve; as a rule, active = well fitted curve in the direction sought with a large enough effect; inconclusive = small, poorly fitted or top-dose-only effect, or another doubt; inactive = no such curve, though single readings can be large; an effect the other way counts as inactive or inconclusive. Unless noted, % is set by controls: 0 for no effect and ±100 for the full control effect.

SMILES | Gal4-VP16 FLuc | IL-1B inflam inh | LDHA block | RORg inh | TDP1 cell CPT | TDP1 cell noCPT
O=C(Nc1ccc(Br)cc1Cl)c1ccc2c(=O)n3c(nc2c1)CCC3 | . | -8 | -7 | . | 21µM* | 18µM*
Oc1ccccc1N1CCN(C(c2ccccc2)c2ccccc2)CC1 | 19% | ? | 3 | -6% | ? | ?
COc1ccc(C(=O)C(C)OC(=O)C23CC4CC(CC(Br)(C4)C2)C3)c(OC)c1 (configuration not stated) | . | . | 1 | . | . | .
COC(=O)c1cc2c(Br)cc(OC)c(OC)c2[nH]1 | . | . | -1 | . | . | .
CCC(C)(C)NC(=O)Cc1nn(C)c(=O)c2ccccc12 | . | . | -3 | . | . | .
O=C(NCC(O)COc1cccc(C(F)(F)F)c1)C1CCCCC1 (configuration not stated) | . | . | -1 | . | . | .
O=C(Nc1cccnc1)c1cc(-c2ccco2)on1 | -6% | -12 | -6 | 16% | 9.2µM* | ?
CCOc1ccccc1-c1noc(CSc2nnc(-c3ccncc3)n2-c2ccc(F)cc2)n1 | . | . | -14 | . | -77% | 16µM*
COc1ccc(-n2c(COc3cccc(C)c3)nnc2SCC(=O)O)cc1 | -3% | -1 | -6 | 36% | 4% | -13%
O=C(CN1CCN(c2ccc(Cl)cc2)CC1)Nc1cccc(F)c1 | -5% | -15 | 0 | 28% | -28% | ?
c1csc(-c2csc3nc(CN4CCOCC4)nc(NCc4ccc5c(c4)OCO5)c23)c1 | ? | -26 | -2 | 18µM* | 23µM* | ?
c1ccc(N2CCN(c3nc(N4CCCC4)nc4nccnc34)CC2)cc1 | . | . | 1 | . | . | .
CC(C)c1ccc(NC(=O)C2CCN(C(=O)c3ccc(F)cc3)CC2)cc1 | . | . | -7 | . | ? | 8.2µM*
Cn1c(=S)c2[nH]c(SCCC(C)(C)C)nc2n(C)c1=O | . | 0 | -6 | . | 1.5µM* | 1µM*
CSc1ccccc1C(=O)NC(C)c1ccc(F)cc1 (configuration not stated) | . | . | 2 | . | . | .
COc1ccc(-c2c(-c3cc(OC)cc(OC)c3)n(C)c3ccc(Br)cc23)cc1 | . | -1 | -9 | . | -2% | -24%
CCc1ccc(OCC(=O)N/N=C(\C)c2ccc(OC(F)F)cc2)cc1 | 2% | 0 | -8 | 28% | 2% | -27%
CN1CCN(c2ccc(NC(=O)c3cc(S(N)(=O)=O)ccc3N3CCOCC3)cc2)CC1 | . | -2 | 1 | . | 10% | 3%
COc1cc2c(cc1NC(=O)COC(=O)[C@@H](NC(=O)c1ccccc1)C(C)C)oc1ccccc12 | ? | 10 | -2 | 8.9µM* | ? | ?
COc1ccc(CN2CCCCCC2c2cccs2)c(OC)c1 (configuration not stated) | . | . | -2 | . | . | .
COc1ccccc1C(N)=S | ? | 23 | -9 | 16µM* | 0% | -8%
O=C(COc1ccc2ccc(=O)oc2c1)N(Cc1cccs1)C1CC1 | . | . | -13 | . | . | .
COc1cc2c(cc1NC(=O)COc1ccc3ccccc3c1)oc1ccccc12 | -4% | -2 | 8 | 31% | ? | ?
Nc1c(C(=O)Nc2ccccc2)sc2nc(N3CCOCC3)c3c(c12)CCCC3 | . | -18 | 1 | . | ? | 9.2µM*
CCOC(=O)c1sc(NC(=O)c2cc3c(s2)CCC(C)C3)nc1C (configuration not stated) | 0% | -4 | -8 | 0.25µM* | -12% | ?
SMILES | Gal4-VP16 FLuc | IL-1B inflam inh | LDHA block | RORg inh | TDP1 cell CPT | TDP1 cell noCPT
O=S(=O)(c1ccc(NC(=S)N2CCOCC2)cc1)N1CCCCC1 | . | 31 | 1 | . | -29% | 15µM*
Cc1ccc(OCC(=O)Nc2ccc3nc(SCC(=O)N(C)c4ccccc4)sc3c2)cc1 | . | . | -1 | . | ? | 15µM*
Cc1cc(=O)[nH]c(N/N=C2/CCCC/C2=C\c2ccccc2)n1 | 18µM* | -10 | -1 | 6.3µM* | -26% | ?
Clc1ccc(-c2csc(N3CCc4ccccc4C3)n2)cc1 | 0% | -17 | 5 | -42% | -10% | -8%
N/C(=N\OC(=O)c1cccc2ccccc12)c1ccc(Br)cc1 | 5µM* | 19 | 2 | 10µM* | -5% | -21%
CCCCc1nn2cc(-c3ccc(C)c(C)c3)nc2s1 | . | . | -3 | . | . | .
CCOC(=O)C1(CC2CC2)CCN(Cc2cn[nH]c2-c2ccccc2)CC1 | -5% | 0 | -15 | 12% | -13% | 13%
Cc1c(C(=O)N2CC(C)OC(C)C2)sc2nc(-c3ccc(F)cc3)cn12 (configuration not stated) | ? | 19 | -7 | ? | ? | 18µM*
Nc1ccc(-c2nc3c(Cl)cc(N)cc3[nH]2)cc1 | -7% | ? | 2 | -14% | 5.8µM* | 7.3µM*
Fc1ccc(C2=Nc3ccc(Cl)cc3NC(c3cccs3)=N2)cc1 | . | . | -4 | . | . | .
Cc1cccc(N2CCN(c3nc4ccccc4nc3C(=O)OC(C)C)CC2)c1C | . | . | 5 | . | . | .
CCSc1ccccc1C(=O)N1CCN(c2nc3ccccc3s2)CC1 | . | . | 1 | . | ? | 15µM*
Cc1snc(SCC(=O)N/N=C(\N)COc2ccc(F)cc2)c1C#N | 4.5µM* | 23 | -10 | 2.5µM* | -23% | ?
CCn1ncc(Cl)c1CNC(=O)C1CCCN(S(=O)(=O)c2cnn(C)c2)C1 (configuration not stated) | . | . | -6 | . | . | .
O=C(NC(=S)Nc1ccc(Cl)cn1)c1cccs1 | 1µM* | 50 | -8 | ? | -1% | 7%
Cc1ccc(S(=O)(=O)NC2CC(=O)N(c3ccc4c(c3)OCCO4)C2)cc1 (configuration not stated) | . | 10 | -4 | . | ? | ?
O=C1c2ccccc2C(=O)C1c1ccc2ccccc2n1 | 4µM* | -3 | -6 | ? | 6.3µM* | 26µM*
CCC(C)Nc1nc2c(c(=O)n(C)c(=O)n2C)n1Cc1ccc(Cl)cc1 (configuration not stated) | -5% | -27 | 0 | 27% | 13µM* | 23µM*
Cc1cc(C)n2c(Nc3ccc4c(c3)OCCO4)c(C3CC3)nc2n1 | . | 70 | 3 | . | ? | 18µM*
Cc1nc(NC(=O)COc2cccc3ccccc23)sc1C | . | . | 8 | . | . | .
Cc1ccc2c(CN3C(=O)C(=O)N(C4CCCC4)C3=O)cc(=O)oc2c1C | . | . | -1 | . | . | .
CC1=C(c2ccc(C(C)C)cc2)S(=O)(=O)NC1=NC(C)C12CC3CC(CC(C3)C1)C2 (configuration not stated) | . | . | 12 | . | . | .
O=C(N/N=C/c1cc([N+](=O)[O-])ccc1O)c1cccc(N2CCCC2=O)c1 | 3.2µM* | 162 | 0 | 2.2µM* | 15µM* | 10µM*
COc1cccc(C(=O)NCCSCc2ccccc2Cl)c1 | 30% | 0 | 2 | 26% | 1% | ?
CCOc1cccc(-c2cnc3cccnn23)c1 | . | -12 | -2 | . | ? | 10µM*
